# Laboratory results: PubChem BioAssay
# The other results are listed elsewhere or left out. Unmarked numbers belong to inactive results. Calls of active or inactive are those of the source.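 The calls were made as follows, unless noted: active = average inhibition above a cutoff equal to the mean inhibition of all tested compounds plus one SD (cut at about 70% in these data); inactive = the rest.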
# Target: Photoreceptor-specific nuclear receptor (Homo sapiens) (UniProt Q9Y5X4)
# Experiment: NR2E3 agonist confirmation in cells, cell-based, luminescence, CHO-S two-hybrid (AID 624378);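 also: 0% = DMSO in NR2E3 cells and 100% = DMSO in cells lacking NR2E3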
# Settings: CHO-S mammalian two-hybrid NR2E3-NCOR, luciferase luminescence; at 3.98 µM; stronger effect = higher value
# Chain of Photoreceptor-specific nuclear receptor (Homo sapiens) (Q9Y5X4 whole entry, looked up): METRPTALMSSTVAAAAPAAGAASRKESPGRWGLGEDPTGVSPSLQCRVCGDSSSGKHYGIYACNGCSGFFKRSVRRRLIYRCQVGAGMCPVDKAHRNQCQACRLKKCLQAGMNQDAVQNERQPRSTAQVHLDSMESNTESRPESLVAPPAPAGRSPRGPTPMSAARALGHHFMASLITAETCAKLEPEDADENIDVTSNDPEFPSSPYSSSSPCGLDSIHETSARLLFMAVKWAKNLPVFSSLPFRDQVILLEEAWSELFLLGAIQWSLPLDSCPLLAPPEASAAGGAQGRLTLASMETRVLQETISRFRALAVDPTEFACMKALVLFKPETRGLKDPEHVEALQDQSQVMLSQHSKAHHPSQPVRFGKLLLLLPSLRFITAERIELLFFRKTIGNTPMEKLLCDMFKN
row,Compound,inhibition
1,Cn1nccc1C(=O)NC1CCCc2c1cnn2-c1ccccc1F (stereo not given),93.7% (active)
2,COc1ccc(CC(=O)Nc2nc(-c3ccc(F)c(F)c3)cs2)cc1OC,98% (active)
3,CCOC(=O)N1CCN(C(=O)C2CCN(c3ncnc4c3sc3cccc(F)c34)CC2)CC1,92% (active)
4,Cc1cc(C(=O)NC2CCCc3c2cnn3-c2cccc(C)c2C)c(C)o1 (stereo not given),72.7% (active)
5,Cn1c(Cc2cccc3ccccc23)nnc1SCC(=O)N1CCN(c2cccc(Cl)c2)CC1,78.1% (active)

# Tested on: not listed separately
# Experiment: GAL4-VP16 reporter modulators, confirmation, counter-screen for NR2E3 agonist project, cell-based, luminescence, CHO-S, high throughput (AID 624379;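 active = mean inhibition above a cutoff equal to the average over all tested compounds plus one standard deviation, cut at about 70% in these data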;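 also: luciferase from a UAS reporter driven by GAL4-VP16 transactivation; 0% = DMSO with VP16-transfected cells and 100% = DMSO with cells lacking VP16; higher means less reporter light so more repression of VP16 activity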)
# Settings: CHO-S GAL4-VP16 luciferase reporter, at 3.98 µM, stronger effect = higher value
row,Compound,inhibition
1,Cn1nccc1C(=O)NC1CCCc2c1cnn2-c1ccccc1F (stereo not given),86.2% (active)
2,COc1ccc(CC(=O)Nc2nc(-c3ccc(F)c(F)c3)cs2)cc1OC,81.8% (active)
3,CCOC(=O)N1CCN(C(=O)C2CCN(c3ncnc4c3sc3cccc(F)c34)CC2)CC1,70.3%
4,Cc1cc(C(=O)NC2CCCc3c2cnn3-c2cccc(C)c2C)c(C)o1 (stereo not given),69.9%
5,Cn1c(Cc2cccc3ccccc23)nnc1SCC(=O)N1CCN(c2cccc(Cl)c2)CC1,30.7%
